Bim-Mcl-1: inhibitors of Bim-Mcl-1 interaction, human; inhibition, % at 10 µM; Q07820; 0.1% of 190,000 active; AID 1009; Bead-based flow cytometry, Bim peptide-Mcl-1 binding; in the data active means inhibition above about 40%;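 further: 0% = no compound tracer wells and 100% = peptide blocker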
Target sequence (Q07820 whole entry, looked up): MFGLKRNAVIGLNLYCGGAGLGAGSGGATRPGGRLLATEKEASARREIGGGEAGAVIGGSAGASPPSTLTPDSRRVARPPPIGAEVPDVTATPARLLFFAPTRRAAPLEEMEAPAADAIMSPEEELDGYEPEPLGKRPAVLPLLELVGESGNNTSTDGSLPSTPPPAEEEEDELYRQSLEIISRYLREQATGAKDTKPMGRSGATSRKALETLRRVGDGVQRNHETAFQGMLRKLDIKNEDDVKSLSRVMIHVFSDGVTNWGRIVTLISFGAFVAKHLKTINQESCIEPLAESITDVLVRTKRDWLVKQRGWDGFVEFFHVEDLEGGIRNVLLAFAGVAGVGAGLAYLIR
Mcl1-Noxa inh: disrupts binding of human Mcl-1 to Noxa peptide | Q07820 | TR-FRET Mcl-1/Noxa peptide binding, 2 h | inhibition, % at 21.7 µM | 1.5% of 220,000 active;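 active means compounds that cut the protein-peptide binding signal by more than 50% relative to plate controls in a single-dose test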;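 further: His-tagged Mcl-1 with rhodamine Noxa BH3 peptide and terbium anti-His antibody; 0% = Mcl-1 plus Noxa peptide wells and 100% = peptide-only wells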
MCL1-BIM inh: MCL1-BIM-BH3 interaction inhibition (human); 0.68% of 320,000 active; Q07820; GST-MCL1 / FITC-Bim-BH3 fluorescence polarization; inhibition, % at 10.9 µM;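 active means inhibition above the mean inhibition of all tested compounds plus 3 SD, set per campaign, cut at about 40% in these data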;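 further: 0% = DMSO wells and 100% = unlabeled Bim-BH3 peptide control; higher means more loss of mP so more displacement of Bim peptide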
Mcl1 Bid PPI: disrupts binding of human Mcl-1 to Bid peptide | Q07820 | TR-FRET Mcl-1/Bid-Dy647 peptide binding, 1536-well | inhibition, % at 21.7 µM | 0.97% of 220,000 active | AID 1021;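 active means compounds that cut the binding signal by more than half at the single screening dose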;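 further: His-tagged Mcl-1 with europium anti-His antibody binding Bid BH3 peptide; 0% = Mcl-1 plus peptide wells and 100% = peptide-only wells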
GLD-1 RNA inh: GLD-1-TGE RNA interaction inhibition (C. elegans); purified GLD-1 + fluorescein TGE RNA, fluorescence polarization; Q17339; 0.44% of 320,000 active; inhibition, % at 5.96 µM;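 active means percent inhibition above a per-plate cutoff, the plate mean of test compounds plus 3 SD, cut at about 30% in these data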;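 further: 0% = DMSO wells with GLD-1 and probe and 100% = wells lacking GLD-1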
Bcl-xL primary: blocks human Bcl-xL binding to Bim BH3 peptide | Q07817 | GST-Bcl-xL / FITC-Bim BH3 peptide fluorescence polarization | inhibition, % at 10.9 µM | 0.7% of 320,000 active | AID 2129;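 active means inhibition above the mean of all tested compounds plus 3 SD, cutoff set per campaign, cut at about 30% in these data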;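 further: 0% = DMSO wells and 100% = unlabeled Bim-BH3 peptide competitor; inhibitors lower millipolarization by displacing the labeled peptide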
Target sequence (Q07817 whole entry, looked up): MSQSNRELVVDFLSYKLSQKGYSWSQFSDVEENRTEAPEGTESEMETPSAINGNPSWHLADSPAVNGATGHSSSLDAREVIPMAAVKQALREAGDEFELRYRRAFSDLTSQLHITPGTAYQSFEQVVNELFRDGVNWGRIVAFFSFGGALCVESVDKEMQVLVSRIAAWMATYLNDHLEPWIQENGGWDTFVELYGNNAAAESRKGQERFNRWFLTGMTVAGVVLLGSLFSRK
The depositor's hits bear a star; x = no result shown. Hits are enriched below; roughly 2.3% of the tested compounds scored in any of these assays.

SMILES	Bim-Mcl-1	Mcl1-Noxa inh	MCL1-BIM inh	Mcl1 Bid PPI	GLD-1 RNA inh	Bcl-xL primary
CC1=C(C(=O)Nc2ccccc2)C(c2ccccc2[N+](=O)[O-])NC(=O)N1 (centres undefined)	-1	18	32	-27	17	36*
O=C(Nc1cccc(S(=O)(=O)N2CCOCC2)c1)c1ccc2ccccc2n1	x	24	-4	33	1	3
CN(C)CC(O)CN(c1ccccc1)c1ccccc1 (centres undefined)	x	8	8	98*	-4	2
O=C1OC2(c3ccccc31)c1cc(I)c(O)c(I)c1Oc1c2cc(I)c(O)c1I	x	x	87*	x	51*	88*
COc1ccc2oc(-c3ccc(C)c(NC(=O)CSc4ccc(Cl)cc4)c3)nc2c1	-2	35	2	54*	-3	4
C#CCOCCOCCOCCNc1nc(N2CCN(C(=O)[C@H](CCCCN)n3cc(C(N)CC(C)C)nn3)CC2)nc(N2CCN(C(=O)[C@H](CCC(=O)O)n3cc(C(N)[C@H](C)CC)nn3)CC2)n1 (some centres undefined)	-2	37	3	82*	3	7
O=S(=O)(c1ccc2ccccc2c1)N1CCOCC1	x	x	-2	x	1	1
OCC[n+]1ccc(/C=C/c2c[nH]c3ccccc23)cc1	-4	-173	-67	0	50*	7
CCc1ccc2c(CN(CC)Cc3nc4ccccc4c(=O)[nH]3)cc(=O)oc2c1	-1	-1	-2	90*	8	-1
CCC(CC)C(=O)Nc1cccc(S(=O)(=O)c2cccc(NC(=O)C(CC)CC)c2)c1	44*	2	-2	-15	8	-2
CCCCn1nc(C(=O)N(C)CC(=O)Nc2ccc(F)c(F)c2F)ccc1=O	x	x	x	x	1	x
Cn1c2c(c(=O)n(C)c1=O)C(NC(=O)C(C)(C)C)(C(F)(F)F)C(=O)N2 (centres undefined)	-1	2	0	-3	13	3
CC(C)Cn1c(N)c(C(=O)COC(=O)c2cc(-c3ccco3)nc3ccccc23)c(=O)n(C)c1=O	1	97*	27	22	3	18
CN1C(=O)/C(=C2\SC(=S)N(CCCCCC(=O)O)C2=O)c2ccccc21	x	113*	4	96*	9	8
COc1ccc(Cl)cc1-n1c(C)cc(C=O)c1C	44*	6	-10	-9	-6	-5
COC(=O)c1c(NC(=O)CC2Nc3cc(C)c(C)cc3NC2=O)sc(C)c1C (centres undefined)	-4	64*	-9	62*	-10	2
CC1CC(C)CN(C(=O)C2CCN(S(=O)(=O)c3ccc4c(c3)CC(C)N4C(=O)C3CC3)CC2)C1 (centres undefined)	x	x	2	x	0	0
O=C1c2ccccc2C(=O)c2c([N+](=O)[O-])ccc(O)c21	x	32	5	-21	4	24
COc1ccccc1N1CCN(C(=O)CCc2nnc3ccc(N4CCC(C)CC4)nn23)CC1	x	x	5	x	9	6
O=C(O)c1ccc(Nc2nc(-c3cccnc3)nc3ccccc23)cc1	6	-12	6	3	1	11
Cc1c(C(=O)n2cnc3ccccc32)cccc1[N+](=O)[O-]	x	x	-6	x	1	2
CC(C)c1ccc(C(C)NCCS(=O)(=O)c2ccc(Cl)cc2)cc1 (centres undefined)	x	x	-4	x	5	2
COc1ccc2nc(N3C(=O)/C(=C/c4ccc(Cl)cc4)NC3=S)sc2c1	-2	87*	x	88*	x	x
Cc1ccc(NC(=O)c2cc(N3C(=O)C=CC3=O)ccc2N2CCOCC2)cc1	0	55*	x	-24	x	x
CCc1cc2c(COC(=O)c3cccc(NS(C)(=O)=O)c3)cc(=O)oc2cc1O	x	x	8	x	1	0
SMILES	Bim-Mcl-1	Mcl1-Noxa inh	MCL1-BIM inh	Mcl1 Bid PPI	GLD-1 RNA inh	Bcl-xL primary
CCCCNc1cc(Cl)nc(N)n1	x	6	28	-10	12	30*
O=C1N=c2ccc([N+](=O)[O-])cc2=C1c1sc(=O)[nH]c1O	x	x	15	x	5	14
Cc1ccc(NC(=O)NC(=O)COc2ccccc2C(N)=O)c(C)c1	x	x	-1	x	4	0
Cc1c(CC(=O)NCCCO)c(=O)oc2cc3c(cc12)CCC(C)(C)O3	x	x	5	x	4	2
COc1cccc(/C=C2\SC(=O)NC2=O)c1OCc1ccc(C(=O)O)cc1	0	7	6	-60	-3	5
Cc1[nH]c(=S)c(C#N)c2c1CCCC2	-6	42	-4	-49	0	1
O=C(CNc1cccc(F)c1)N1CCc2ccccc2C1	x	x	3	x	-5	6
Cc1cccc(C)c1NC(=O)C1c2ccccc2Oc2ccccc21	-4	17	-6	81*	6	1
CCCn1cc(CN2CCCC(C(=O)c3ccc4c(c3)OCO4)C2)c(C)n1 (centres undefined)	x	x	6	x	7	5
CCCCn1c(SCC(=O)NNC(=O)c2ccccc2)n[nH]c1=O	x	x	x	x	2	x
CCOc1ccc(C(=O)Nc2nnc(NC(=S)Nc3ccccc3)s2)cc1	64*	27	3	-31	-1	3
COc1ccc(/C=N/NC(=O)c2nn(-c3ccc(Cl)cc3)c(=O)c3c(N)scc23)cc1	0	57*	33	-17	11	22
COc1ccc(NS(=O)(=O)c2cc(NC(=O)c3ccccn3)ccc2OC)cc1Br	x	x	x	x	14	x
COc1ccc2nc(S(=O)Cc3ncc(C)c(OC)c3C)[nH]c2c1 (centres undefined)	-1	84*	20	11	3	10
CC(=O)Nc1ccc(C(=O)Nc2cccc(-c3cnc4ccccc4n3)c2)cc1	-321	76*	x	11	x	x
CC(=O)Nc1ccc(C)c(NC(=S)Nc2ccc(F)cc2)c1	x	16	9	-31	14	6
COc1ccccc1/C=C1/C(=O)N(c2ccccc2)N=C1C	x	x	-10	x	1	-2
CCSc1nnc(NC(=O)C(Cc2ccccc2)n2cccc2)s1 (centres undefined)	0	28	7	64*	-1	6
Brc1cccc(OCCOCCn2ccnc2)c1	0	15	-2	72*	5	5
N#C/C(=C\C1=C(N2CCOCC2)C(=C\c2ccc(Cl)cc2)/CC1)C(=O)Nc1ccccc1F	2	45	-6	62*	5	4
Cc1cccc2c3nc4ccccc4nc3n(CCCN3C(=O)c4ccccc4C3=O)c12	3	14	x	73*	x	x
O=C(CCCC(=O)N(CC(=O)NC1CCCCC1)c1ccccc1F)Nc1ccccn1	x	x	3	x	2	4
NNc1nc2c(-c3ccc(Cl)cc3)nnn2c2ccccc12	-3	68*	15	12	-13	10
Cc1nc(NC(=O)c2ccco2)sc1-c1csc(Nc2ccc(Cl)cc2)n1	-2	62*	-11	25	-8	-3
CCOC(=O)CN1C(=O)S/C(=C\c2ccc(-c3ccc(C(=O)O)c(Cl)c3)o2)C1=O	x	x	14	x	10	3
C=CCn1c(O)c(N=NC(=O)CNC(=O)/C=C/c2ccco2)c2ccccc21	-2	69*	29	-16	0	10
Cc1ccc(C(=O)OCC(=O)NNC(=O)c2ccccc2)c(O)c1	x	x	-4	x	7	-1
CCN(CC(=O)Nc1c(F)cccc1F)C(=O)c1ccc2ccccc2n1	x	x	0	x	-6	3
COc1cccc(-c2ccc(NC(=O)C3CCCN(Cc4cnn(C(C)C)c4)C3)cc2)c1 (centres undefined)	x	x	2	x	1	2

Screening data: PubChem BioAssay, several laboratories
